Sampled rows, rich in hits. Any-hit rate of the full collection: about 3.2%.
CDK5 inh: inhibitors of human CDK5/p35 kinase, primary screen, biochemical, single concentration | Recombinant CDK5/p35, ADP-Glo luminescence, 60 min | inhibition, % at 10 µM | 0.01% of 330,000 active | AID 488839, 2010;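 active = highest replicate inhibition of at least 50% and at least 75% of replicates reaching 50%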
Rtt109 Vps75: inhibitors of C. albicans Rtt109/Vps75 HAT, primary screen, biochemical, ThioGlo CoA-SH fluorescence, plate reader | inhibition, % at 34.9 µM | purified Rtt109/Vps75, 4 h | 0.16% of 330,000 active | Histone acetyltransferase RTT109 (Candida albicans (strain SC5314 / ATCC MYA-2876)), … | AID 540336, 2011;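 active = inhibition of at least 50% in every replicate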
Target sequence (Q5AAJ8 whole entry, looked up): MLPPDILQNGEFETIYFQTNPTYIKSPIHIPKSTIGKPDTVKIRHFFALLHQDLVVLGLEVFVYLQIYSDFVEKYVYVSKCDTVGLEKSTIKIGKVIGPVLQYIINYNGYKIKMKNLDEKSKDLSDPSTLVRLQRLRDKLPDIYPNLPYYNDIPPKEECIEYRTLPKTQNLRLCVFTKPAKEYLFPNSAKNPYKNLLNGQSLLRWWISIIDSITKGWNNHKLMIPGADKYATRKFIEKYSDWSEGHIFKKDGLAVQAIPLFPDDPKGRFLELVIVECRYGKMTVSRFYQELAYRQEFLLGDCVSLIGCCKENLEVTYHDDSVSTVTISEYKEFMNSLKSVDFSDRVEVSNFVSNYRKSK
dFosB act: activators of delta FosB homodimer, primary screen, biochemical, fluorescence polarization, TAMRA-CDK5 oligo, single point; Protein FosB (Mus musculus), P13346; purified delta FosB; percent of positive-control signal above neutral wells; activation, % at 25 µM; 0.99% of 340,000 active; AID 493131, 2011;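 active = mean activation above about 17%, with every replicate also reaching it, limit read from the data, passing the limit was not always enough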
SMARCA2 act: SMARCA2 (BRM) function activators, primary screen, cell-based, luminescence, high throughput; MG213 cells, MMTV-luciferase reporter, dexamethasone, overnight; activation, % at 9.1 µM; 1% of 370,000 active; AID 652017, 2013; in the data active = activation above about 7.8%
Dyrk1A ADPGlo: rat Dyrk1A kinase inhibitors, primary screen, biochemical, single point, plate reader | Dual specificity tyrosine-phosphorylation-regulated kinase 1A (Rattus norvegicus), Q63470 | ADP-Glo luminescence, NFATc1 peptide | inhibition, % at 12.5 µM | 0.43% of 310,000 active | AID 504441, 2011; in the data active = inhibition above about 50%
esBAF inh: Bmi1 luciferase reporter increase in mESCs, primary screen, esBAF inhibitor project, mouse ES cells, Bmi1 luciferase knock-in, single point; 24 h; 100% = twice the neutral-well signal; reporter increase, % at 12.5 µM; 2% of 350,000 active; AID 602393, 2012; in the data active = activation above about 40%;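 also: a rise in the Bmi1 reporter signal indicates esBAF inhibition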
SMARCA2 act conf: SMARCA2 (BRM) function activators, confirmation, cell-based, luminescence, triplicate | shares compounds with SMARCA2 act | MG213 cells, MMTV-luciferase with dexamethasone, overnight; MG213 cells expressing E1A, Rb sequestered; DMSO wells 0%, reference activator 100% | activation, % at 9.1 µM | 30% of 3,500 active | AID 652260, 2013;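 active = activation above its plate's cutoff, the mean activation of tested wells plus 3 SD, cut at about 7.9% in these data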
GAL4-VP16 Luc: GAL4-VP16 luciferase reporter activation, counter-screen for SMARCA2 (BRM) activator project, cell-based, pG5luc, luminescence, high throughput. shares compounds with SMARCA2 act. HEK293 GAL4-VP16 pG5luc reporter; scaled: DMSO wells 0%, SAHA wells 100%. activation, % at 9.1 µM. 41% of 3,500 active. AID 686939, 2013;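 active = activation above the solvent-only control well mean plus 3 SD, averaged across control plates, cut at about 5.2% in these data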
A number is an active result; - = inactive; ? = inconclusive; . = no result shown.

SMILES | CDK5 inh | Rtt109 Vps75 | dFosB act | SMARCA2 act | Dyrk1A ADPGlo | esBAF inh | SMARCA2 act conf | GAL4-VP16 Luc
CCNC(=O)C[C@H]1C=C[C@H](NS(=O)(=O)c2ccc(F)cc2)[C@H](CO)O1 | . | . | . | . | . | - | . | .
CCOC(=O)Cc1csc(NC(=O)Nc2ccc(Cl)cc2)n1 | - | - | - | - | - | . | . | .
Nc1n[nH]c(-c2ccc(F)cc2)n1 | - | - | - | - | - | - | . | .
Cc1noc(C)c1C(=O)OCC(=O)c1c[nH]c2ccccc12 | - | - | - | - | - | - | . | .
O=C(CCN1CCCCC1)NCC[C@H]1CC[C@H](NS(=O)(=O)c2cccc(F)c2)[C@@H](CO)O1 | . | . | . | . | . | - | . | .
COc1ccc(C(=O)Nc2nc(CC(=O)NCc3c(F)cccc3F)cs2)cc1 | . | . | . | - | . | ? | . | .
COc1cccc(-c2noc(-c3cccs3)n2)c1 | - | - | - | 9.5 | - | - | 8.0 | 13
C[C@@H]1CN([C@H](C)CO)C(=O)Cc2cc(NC(=O)Nc3ccc(F)cc3)ccc2O[C@H]1CN(C)S(=O)(=O)c1cccs1 | . | . | . | . | . | - | . | .
COc1cccc2nc3c(C(=O)NCCN(C)C)cccc3cc12 | - | - | - | 10 | - | . | 42 | -
CNc1nc(NCc2ccccc2)c2ccccc2n1 | - | - | - | - | - | - | . | .
COc1ccc(-c2cn3cccc(C)c3n2)cc1Br | - | - | - | 10 | - | 99 | - | 14
COc1ccc2cc3cc(C(=O)N4CCCC(C)C4)oc3nc2c1 (configuration not stated) | - | - | - | 8.8 | - | - | - | 9.2
CCN1CCC(=NNC(=O)c2ccco2)CC1 | - | - | - | 14 | - | - | - | -
COc1ccccc1Oc1ccccc1[N+](=O)[O-] | - | - | - | 10.0 | - | . | - | -
O=C(NCc1ccc(F)cc1)c1c2c(nc3ccccc13)CCC2 | - | - | - | 9.4 | . | . | - | -
C[C@H]1CN([C@@H](C)CO)S(=O)(=O)c2ccc(-c3ccncc3)cc2O[C@@H]1CN(C)C(=O)Nc1ccc(C(F)(F)F)cc1 | . | . | . | . | . | - | . | .
O=C(NCc1ccc2c(c1)OCO2)c1ccco1 | - | - | - | - | - | . | . | .
O=C(Nc1nc2ccc(Br)cc2s1)c1ccco1 | - | - | - | - | - | - | . | .
C[C@H](CO)N1C[C@H](C)[C@H](CN(C)S(=O)(=O)c2cn(C)cn2)Oc2ccc(NC(=O)CCCCCC(=O)Nc3ccccc3N)cc2CC1=O | . | . | . | . | . | - | . | .
OCCN(Cc1ccccc1)Cc1ncccc1O | - | - | - | - | - | - | . | .
CN(C)c1cccc(CNC(=O)c2csc([C@@H]3O[C@H](CO)[C@@H](O)[C@H]3O)n2)c1 | . | . | . | 8.3 | . | - | - | -
CCN1CCN(c2ccc(NC(=O)c3ccco3)cc2)CC1 | - | - | - | 8.3 | . | . | - | -
C[C@@H]1CN([C@@H](C)CO)C(=O)c2cccc(NS(=O)(=O)c3ccccc3)c2O[C@H]1CN(C)Cc1ccc(C(F)(F)F)cc1 | . | . | . | . | . | - | . | .
C=COC(=O)CSc1nc(-c2cccs2)ccc1C#N | - | - | - | 8.3 | - | - | - | 9.3
C(=C\n1nnc2ccccc21)/c1ccccn1 | - | - | - | 8.7 | - | - | - | 10
SMILES | CDK5 inh | Rtt109 Vps75 | dFosB act | SMARCA2 act | Dyrk1A ADPGlo | esBAF inh | SMARCA2 act conf | GAL4-VP16 Luc
O=C(NC1CC1)c1ccc2sc([C@H]3C[C@H](O)[C@@H](CO)O3)nc2c1 | . | . | . | - | . | - | . | .
Cc1cccc(-n2ncc3c(N4CCCC4)ncnc32)c1 | - | - | - | - | - | - | . | .
CCOC(=O)c1nn(-c2ccc([N+](=O)[O-])cc2)cc1O | - | - | - | - | - | - | . | .
Cc1ccc2c(c1)sc1nc(=O)n(-c3ccccc3)c(=O)n12 | - | - | - | 12 | - | . | 8.4 | 12
CC(=O)c1sc(NC(=O)C(C)(C)C)nc1C | - | - | - | - | - | . | . | .
N#CC(=C1NC(=O)c2ccccc21)c1nc2ccccc2n1CCO | . | . | . | 20 | . | - | - | 18
COC1C(CO)OC(n2c3c(Cl)cccc3c3c4c(c5c6cccc(Cl)c6[nH]c5c32)C(=O)NC4=O)C(O)C1O (configuration not stated) | - | - | - | 10 | - | . | 23 | -
CC1=CC2=NC(=O)/C(=C\c3cc(C)n(-c4cccc(Cl)c4)c3C)C(=N)N2O1 | - | - | - | 9.1 | - | . | - | -
O=C(Nc1cccc(O)c1)c1c(O)c2ccccc2[nH]c1=O | - | - | - | 10 | - | - | - | 9.3
CCOc1ccc(OCCN2CCCCC2)cc1 | . | - | - | - | - | - | . | .
Cc1ccc(CSc2nnc(-c3ccncc3)n2N)cc1 | . | . | . | 8.8 | . | . | - | -
C[C@@H]1CN([C@H](C)CO)C(=O)c2cccc(NC(=O)C3CC3)c2O[C@@H]1CN(C)C | . | . | . | . | . | - | . | .
COCc1ccc(C(=O)N(C)CC2CCCN(CCc3ccc(OC)cc3)C2)o1 (configuration not stated) | - | - | - | 9.8 | - | 50.4 | - | -
C[C@@H]1CN([C@H](C)CO)C(=O)c2cc(NS(=O)(=O)c3ccc(F)cc3)ccc2O[C@H]1CN(C)S(C)(=O)=O | . | . | . | . | . | - | . | .
C[C@@H]1CN([C@@H](C)CO)C(=O)Cc2cc(NC(=O)Nc3ccc(C(F)(F)F)cc3)ccc2O[C@@H]1CN(C)C(=O)Nc1ccc2c(c1)OCO2 | . | . | . | . | . | - | . | .
CC(=O)c1sc(NC(=O)c2ccc(C(C)(C)C)cc2)nc1C | - | - | - | 8.2 | . | - | 8.0 | 18
C[C@H](CO)N1C[C@H](C)[C@H](CN(C)S(C)(=O)=O)Oc2ccc(NC(=O)Cc3ccccc3)cc2CC1=O | . | . | . | . | . | - | . | .

Screening data (PubChem)
